Screening results (PubChem BioAssay)
An excerpt weighted towards active compounds, which were near 19% of everything screened.
HT1080 IDH1KD tx – HT-1080 IDH1 knockdown cell toxicity (counter line). HT-1080 IDH1 knockdown viability, ATP luminescence, 48 h. 2% of 360,000 active. Potency, µM (series often up to 46.1 µM), hits mostly cytotoxic
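Viability of IDH1-knockdown HT-1080 fibrosarcoma cells was assessed by CellTiter-Glo after 48 h at 37 °C with titrated compound; concentration-effect curves were classified by fit quality and response size.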
TDP1 cell noCPT – qHTS for Inhibitors of human tyrosyl-DNA phosphodiesterase 1 (TDP1): qHTS in cells in absence of CPT. DT40 Tdp1-/- hTDP1 cells, no CPT, ATP luminescence, 48 h. Potency, µM (top dose mostly 46.2 µM), usual class: inhibitors. 15% of 420,000 active; further: nearly all actives have a fitted effect of over 55% in size
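Chicken DT40 Tdp1-/- cells complemented with human TDP1, screened without camptothecin (DMSO vehicle only), 400 cells/well. Compounds pin-transferred, cells incubated at 37 °C for at least 48 hr. Growth read as ATP-dependent luminescence (CellTiter-Glo, 30 min at RT).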
HT1080NT lethal – kills 2HG-producing HT-1080-NT fibrosarcoma cells; Potency, µM (highest dose often 46.1 µM), hits mostly cytotoxic; HT-1080-NT fibrosarcoma viability, CellTiter-Glo ATP luminescence, 48 h; 1.6% of 360,000 active; AID 686970;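 further: NT is the 2HG producing partner of a matched IDH1 knockdown line; nearly all actives have a fitted effect of over 55% in size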
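Viability of the 2HG-overproducing fibrosarcoma line after 48 hours of compound exposure at 37 degrees C was determined by luminescence with CellTiter-Glo, and concentration-effect curves were then fitted and categorized.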
TDP1 cell CPT – growth inhibition of DT40 Tdp1-/-;hTDP1 cells with camptothecin (screen for TDP1 inhibitors); chicken DT40 Tdp1-/-;hTDP1 cells + 20 nM CPT, ATP luminescence, 48 h; 12% of 420,000 active; Potency, µM (titrated, usually from 46.2 µM), hits mostly inhibitors; AID 686979; further: nearly all actives have a fitted effect of over 55% in size
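Cell growth measured by CellTiter-Glo luminescence after a minimum 48 h, 37 C compound exposure with 20 nM CPT in Tdp1-knockout DT40 cells stably expressing hTDP1, seeded 400/well; qHTS titration format.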
KB-3-1 tox – kills parental KB-3-1 adenocarcinoma cells | KB-3-1 viability, CellTiter-Glo ATP luminescence, 72 h | Potency, µM (titrated, usually from 46.1 µM), usual class: cytotoxic | 1.4% of 400,000 active | AID 1347075; further: nearly all actives have a fitted effect of over 60% in size
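Luminescent ATP read-out (CellTiter-Glo) measures survival of drug-naive KB-3-1 cells after 72 h compound exposure at 37 °C. Titration series was screened from lowest to highest concentration, with DMSO vehicle plates as background controls.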
KB-V1 MDR tox – KB-V1 MDR subline cytotoxicity | KB-V1 MDR cells viability, CellTiter-Glo, 72 h | Potency, µM (doses to about 46.1 µM), actives largely listed as cytotoxic | 3.4% of 400,000 active | AID 1347076; further: nearly all actives have a fitted effect of over 60% in size
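Readout: CellTiter-Glo luminescence, 10 min after addition. Cells: KB-V1 MDR subline, 72 h at 37 degrees C with compound. Analysis: corrected, normalized data fitted to concentration-effect curves.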
A number is an active result; . = inactive; ? = inconclusive; / = no result shown; [ ] = dose if it differs, or a comment. The call rests on the fitted dose curve; in most records, active means well fitted curve in the direction sought with a large enough effect; inconclusive means small, poorly fitted or top-dose-only effect, or another doubt; inactive means no such curve, though single readings can be large; an effect the other way counts as inactive or inconclusive.

SMILES	HT1080 IDH1KD tx	TDP1 cell noCPT	HT1080NT lethal	TDP1 cell CPT	KB-3-1 tox	KB-V1 MDR tox
O=C(CCc1nc(-c2cccs2)no1)Nc1ccccc1[N+](=O)[O-]	/	?	/	.	.	.
CCOC(=O)C1=C(c2cccc(Oc3ccccc3)c2)NC(=S)NC1C (stereo unspecified)	.[9.24 µM]	23µM	?	?	?	16µM
Cc1ccc2c(c1)nnn2C1CCN(S(=O)(=O)c2cccc(S(=O)(=O)N(C)C)c2)CC1	.	15µM	.	18µM	.	.
CN1C(=O)S/C(=C\c2ccc(-n3cncn3)cc2)C1=O	.	?	.	.	.	.
CCCN(CCC)CCNC(=O)c1cc(-c2ccc(Br)s2)nc2ccccc12	/	?	/	18.4µM	.	.
Cc1cccc2cc(CN(Cc3ccco3)C(=O)c3ccco3)c(=O)[nH]c12	.	.	.	.	.	.
Cc1ccc(S(=O)(=O)c2cnc(SCC(=O)Nc3ccc4c(c3)OCCO4)[nH]c2=O)cc1	/	/	/	/	.	.
Cc1ccc(Cn2ccc(NC(=O)c3cc(CC(C)C)on3)n2)cc1	.	20.6µM	.	?	.	.
Cc1[nH]c2ccccc2c1C(=O)CSC(=S)N1CCOCC1	.	.	.	.	?	?
CCOc1ccc(N(CC(=O)Nc2cccc(N(C)S(C)(=O)=O)c2)S(=O)(=O)c2ccccc2)cc1	.	?	.	20.6µM	.	?
O=S(=O)(c1ccc2c(c1)OCCO2)N1CCC(c2nc3ccccc3[nH]2)CC1	?	?	.	?	?	14.6µM
COc1ccnc(NCc2cccc(C(F)(F)F)c2)c1C#N	.	.	.	.	.	.
N=c1c2c(n(Cc3cccc(Cl)c3)c3c1CCC3)CCCC2	10µM	1.8µM	6.3µM	2.6µM	?	.
Cn1c(=O)c2sccc2n2c(CCCC(=O)Nc3ccc(Oc4ccccc4)cc3)nnc12	/	16.4µM	/	?	/	/
O=C(COC(=O)CCC(=O)c1ccc(F)cc1)Nc1ccc(Cl)cn1	.	.	.	.	.	.
COc1ccc(C)cc1NC(=O)C1CCCN(c2ncnc3onc(C)c23)C1 (stereo unspecified)	/	16.4µM	/	?	.	.
CCOC(=O)C(=Cc1ccc(Br)cc1)C(=O)OCC	6.51µM	2.91µM	20.6µM	11.6µM	?	16.4µM
COCCNC(=O)c1cnc2sc(N3CCC(C)CC3)nn2c1=O	/	.	/	.	.	.
COC(=O)[C@@]1(Cc2ccccc2)[C@H]2C(=O)N(Cc3ccccc3)C(=O)[C@H]2[C@H]2CN=C(SCC3CC3)N21	.	23.1µM	.	?	.	.
O=C(C[n+]1cccc(C(=O)N/N=C/c2ccc(Br)cc2)c1)c1ccccc1	.	.	.	.	.	.
Cc1nn(CC(=O)N2CCN(c3cccc(C(F)(F)F)c3)CC2)c(=O)c2cccn12	.	23.1µM	.	14.6µM	.	.
CCOC(=O)c1c(C)nc(C)c(C(=O)OCC)c1-c1ccc(O)c(OC)c1	.	.	.	?	.	.
CC(NS(=O)(=O)c1ccccc1[N+](=O)[O-])c1ccccn1 (stereo unspecified)	/	?	/	.	?	.
N#CC1=C(SCC(=O)NCc2ccccc2)NC(=O)CC1c1ccco1 (stereo unspecified)	.	23µM	.	?	.	.
Cc1cc(Cl)ccc1OCC(=O)NCC1Cc2cc(-c3cnccn3)ccc2O1 (stereo unspecified)	/	.	/	.	/	/
SMILES	HT1080 IDH1KD tx	TDP1 cell noCPT	HT1080NT lethal	TDP1 cell CPT	KB-3-1 tox	KB-V1 MDR tox
O=S(=O)(c1ccc(NC(=S)N2CCN(c3ccc(O)cc3)CC2)cc1)N1CCOCC1	?	11.6µM	?	?	?	.
O=C(NCc1ccc(F)cc1)C1CCCN1C(=O)Nc1cccc(F)c1 (stereo unspecified)	.	.	.	.	.	.
Cc1ccc(CNC(=O)CC2Oc3ccccc3NC2=O)cc1 (stereo unspecified)	/	.	/	.	/	/
COc1cccc(N2CCN(C(C)C(=O)NC34CC5CC(CC(C5)C3)C4)CC2)c1 (stereo unspecified)	.	16.4µM	.	?	.	.
Cc1ccc(SCc2nc(-c3ccc(C(=O)NCc4ccccc4Cl)cc3)oc2C)cc1	/	9.2µM	/	8.2µM	.	?
Cc1onc(-c2ccccc2)c1NC(=O)Nc1c(-c2ccccc2)noc1C	.	.	.	.	.	.
Cn1c(=O)c2c(nc(CN3CCN(c4ccccc4F)CC3)n2Cc2ccccc2F)n(C)c1=O	/	5.17µM	/	6.51µM	.	.
CCCCCCCC(=O)N/N=C(\C)c1ccc(O)cc1O	?	?	?	?	?	.
CC(C)Cn1c(=O)c2sccc2n2c(CCCC(=O)Nc3ccc(Cl)cc3)nnc12	/	18.4µM	/	?	/	/
COC(=O)C1=C(C)NC(=S)NC1c1ccc(-c2ccccc2C(=O)OC)o1 (stereo unspecified)	.	18µM	.	?	.	?
Cc1ccc2c(c1)C(=O)C(=O)N2CC(=O)OC(C)C	.	5.8µM	.	5.17µM	?	?
OC(c1cccc(Cl)c1)c1ncc(-c2cccc3ccccc23)[nH]1 (stereo unspecified)	?	16µM	.	21µM	.	.
Cc1sc2nc(CN3CCCC3)nc(N3CCN(S(=O)(=O)c4cccs4)CC3)c2c1C	16.4µM	18.4µM	?	?	?	18.4µM
CCc1ccccc1NC(=O)C1=CC(c2ccc3c(c2)OCO3)=NS(=O)(=O)N1C	/	.	/	?	.	.
Cc1cccc(-c2csc(NC(=O)c3cnccn3)c2C(=O)OC(C)C)c1	.	.	.	?	.	.
COc1ccc(C2CC(=O)c3cnc(NC(=O)c4ccco4)nc3C2)cc1 (stereo unspecified)	.	.	.	.	?	?
C[C@@H]1CN([C@@H](C)CO)C(=O)CCCn2nncc2CO[C@@H]1CN(C)S(=O)(=O)c1cccc(F)c1	.	.	.	.	.	?
CSc1nsc(SCC(=O)Nc2ccc(C(C)=O)cc2)n1	.	.	.[9.24 µM]	.	.	.
CCCNC(=O)COc1coc(CN2CCN(c3cccc(Cl)c3)CC2)cc1=O	.	.	.	.	.	.
CN(C(=S)Nc1ccc(Oc2ccccc2)cc1)c1ccc(O)cc1	.	?	.	?	.	.
Cc1ccc(C(=O)Nc2c(C(=O)NCc3ccc(Cl)cc3)sc3nc(C)cc(C)c23)cc1	/	13µM	/	9.2µM	/	/
Cc1cccc(COCC(CC(C)C)N2CCN(C(=O)c3ccc(C(C)(C)C)cc3)CCC2=O)c1 (stereo unspecified)	?	18.4µM	.	?	?	?
Cc1nc2cccnc2n1C1CCN(C(=O)Nc2ccccc2C(F)(F)F)CC1	/	.	/	.	.	.
CC1CCCN(C(=O)COC(=O)c2ccc(=O)n(Cc3ccccc3)n2)C1 (stereo unspecified)	.	.	.	.	.	?
Cc1cccc(NC(=O)c2nc[nH]c2C(=O)N2CCN(C(=O)OC(C)(C)C)CC2)c1	.	?	.	21µM	.	.
C=CCc1c(C)nc(-c2ccccc2)nc1Nc1ccc(O)cc1	?	14.6µM	?	?	20.6µM	13µM
